Source: PubChem (several laboratories)
MazEF act = MazEF (E. coli) toxin RNase activation; P0AE70; FAM/BHQ RNA-DNA oligo cleavage fluorescence, 5 h; activation, % at 20 µM; 350,000 compounds, 0.32% hits; AID 504720; in the data active means activation above about 50%
Target sequence (P0AE70 whole entry, looked up): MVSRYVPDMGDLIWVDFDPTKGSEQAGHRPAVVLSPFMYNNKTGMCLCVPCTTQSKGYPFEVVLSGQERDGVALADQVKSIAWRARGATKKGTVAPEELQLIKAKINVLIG
PrPC TRFRET = inhibitors of human cell surface prion protein PrPC; P04156; TR-FRET read-out; inhibition, % at 13.8 µM; 370,000 compounds, 0.43% hits; in the data active means inhibition above about 24%; further: 0% = median of the test wells and 100% = reference compound wells
PriA SSB inh = blocks PriA binding to SSB C-terminal tail | AlphaScreen SSBct-PriA binding, biotinylated peptide | inhibition, % at 33 µM | 430,000 compounds, 0.6% hits; in the data active means inhibition mostly above about 37%, no sharp cut-off; inactive means mostly below about 20%;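 further: plate controls were negative control peptide for no effect and reference peptide for full effect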
PfHsp40 rescue = rescue of PfHsp40-mediated yeast toxicity | 340,000 compounds, 0.68% hits | S. cerevisiae expressing PfHsp40, growth rescue, ATP luminescence | AID 504582 | growth rescue, % at 12.5 µM; in the data active means growth rescue above about 28%, passing the limit was not always enough;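 further: yeast W303a lacking pdr1 and pdr3 grown in galactose medium; growth measured after three days at 30 °C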
PrP 5UTR inh = inhibition of PrP 5' UTR reporter expression; AID 488862; cell-based PrP 5' UTR mRNA reporter, plate reader; 340,000 compounds, 0.35% hits; inhibition, % (test concentration not listed); in the data active means inhibition above about 52%; further: 0 = median of the neutral control wells
The depositor's hits bear a star; . = not tested or not shown; ! = not confirmed by another sample. Only some compounds are listed: those with a hit (about 1.8% of all), similar ones and a draw of the others.

SMILES | MazEF act | PrPC TRFRET | PriA SSB inh | PfHsp40 rescue | PrP 5UTR inh
O=C(c1cc(Cl)nc2ccccc12)N(Cc1nnc(-c2ccc(Cl)cc2)o1)C1CC1 | -4 | 1 | -1 | 0 | -27
O=C(CN(Cc1ccco1)C(=O)CNS(=O)(=O)c1ccc(Cl)cc1)NCC1CCCO1 (stereo not given) | -3 | 3 | -8 | 1 | 3
O=C(CN(Cc1ccccc1)C(=O)c1csnn1)NCc1ccccc1 | 5 | 1 | -10 | -1 | -10
Cc1ccc(COC(=O)c2cc([N+](=O)[O-])ccc2N2CCOCC2)cc1 | . | -5 | . | -1 | 77*
COC(=O)Cc1cc(=O)n(-c2ccccc2)[nH]1 | 2 | -4 | -11 | 51* | -11
Cc1cccc(N=Nc2ccc(N(C)C)cc2)c1 | -7 | 6 | 55* | 3 | -6
C=CCOC(=O)COc1cc2occ(-c3ccc4c(c3)OCCO4)c(=O)c2cc1CC | . | . | -2 | . | .
COc1ccc(C(=O)Oc2c(CN3CCOCC3)cc(Cl)c3cccnc23)cc1 | -3 | 4 | -9 | 0 | 3
COc1cc(/C=C/C(=O)OCC(=O)Nc2ccccc2Sc2ccc(Cl)cc2)ccc1O | 7 | 3 | -2 | 5 | -1
O=[N+]([O-])c1ccc(/C=N/NC(=S)Nc2ccc(Cl)cc2Cl)s1 | 5 | -6 | . | 240* | -24
CCOc1ccc(C(=O)NC2CCN(c3cc(-c4cccs4)[nH]n3)CC2)cn1 | . | . | -7 | . | .
Oc1ccc(C=NNc2ccccn2)c(O)c1 | 8 | 23 | 95* | -1 | 5
CNc1ccc(C=C2C=Cc3ccccc32)cc1 | 9 | 12 | 4 | 172* | -62
CCOC(=O)c1cnc(-n2nc(C)cc2C)nc1NC1CCCC1 | 4 | 4 | 2 | 163* | -5
CCN(CC)c1ccc(C(=O)n2cnc3ccccc32)cc1 | -46 | 8 | -25 | 0 | -50
CCn1cc(C=NNC(=O)COc2cccc3cccnc23)c2ccccc21 | . | . | 9 | . | .
O=C(OCCN1CCCC1)C1(c2ccccc2)CCCC1 | -17 | 6 | 4 | 50*! | -14
CC(C)(C)SC(=O)CC1NS(=O)(=O)OCC1NC(=O)OCC(Cl)(Cl)Cl (stereo not given) | 6 | 6 | 9 | 1 | -9
COC(=O)c1ccc2c(c1)C(NC(C)=O)CCc1cc(OC)c(OC)c(OC)c1-2 (stereo not given) | 9 | 8 | -14 | 0 | 51
Oc1c(N=Nc2ccc(F)cc2)ccc2ccccc12 | -10 | -6 | 39* | 0 | -5
Cc1cccc(NC(=O)c2ccc(NCCc3ccccc3)c([N+](=O)[O-])c2)c1 | 575* | 1 | -1 | -1 | 0
COc1ccc(-n2ncc3c(N4CCC(C)CC4)ncnc32)cc1 | 12 | 4 | -11 | -2 | -7
COc1ccc2nc(N3C(=O)CNC3=S)sc2c1 | -3 | 3 | -5 | 32* | -56
O=[N+]([O-])c1ccc(OCCCn2cncn2)cc1 | -1 | -6 | -8 | 51* | 9
Cc1c(NC(=O)COC(=O)c2cc(-c3cccc4ccccc34)nc3ccccc23)c(=O)n(-c2ccccc2)n1C | 62* | 3 | 5 | 1 | -3
SMILES | MazEF act | PrPC TRFRET | PriA SSB inh | PfHsp40 rescue | PrP 5UTR inh
O=C(c1ccccc1)N1CCN(c2ccc(NCc3ccc4c(c3)OCO4)cc2)CC1 | -3 | 5 | 46* | 0 | -7
COc1ccc(OC)c2sc(NC(C)=O)nc12 | . | . | 1 | . | .
Cc1ccc(C2(c3ccc(C)cc3)CC2C(=O)Nc2ccc([N+](=O)[O-])cc2O)cc1 (stereo not given) | -3 | 5 | 10 | 273* | -22
Cc1ccccc1OCc1n[nH]c(=S)n1Cc1ccccc1 | 0 | 0 | 0 | 1 | -58
COc1cc(C(=O)Nc2ccncc2)cc(OC)c1OC | 1 | 6 | 4 | -1 | -26
O=[N+]([O-])c1cc(Br)ccc1NS(=O)(=O)c1ccccc1 | -8 | -4 | 6 | 65* | -6
O=C(Oc1ccc(C(=S)N2CCOCC2)cc1)c1ccc([N+](=O)[O-])cc1 | 4 | -3 | -10 | -2 | -14
O=[N+]([O-])c1ccc(Nc2ccccc2Cl)c2nonc12 | . | . | 59* | . | .
CC/C(=N/Nc1cccc(C)c1)c1cnnc(SC)n1 | 287* | -12 | . | 0 | -15
O=C(/C=C/c1ccc2c(c1)OCO2)NCCSc1ncc(-c2ccc(Cl)cc2)[nH]1 | . | . | 38* | . | .
